Test results from PubChem BioAssay AID1159580 (chemical genetic matrix, 2015).
“And” between values parts separate entries of the source, which are not always exact repeats. Equal entries are not always repeated. Hit rate of the full screen: of about 5,500 compounds, about 2,000 (36%) were called active. Roughly 18% stayed inconclusive and do not appear here. Rule as the data show it: active = normalized growth mostly below about 0.91 (no sharp cut-off); inconclusive = no clear call, values can overlap the other calls; inactive = mostly above about 0.92. The list shows a part of the results.

Assay: chemical genetic growth profiling, strain panel (AID 1159580);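 also: tested at 20 µM; growth read once vehicle control cultures reached saturation at 30 °C; 1 = growth at the plate median or of vehicle wells; lower values mean less growth of the strain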
Conditions: S. cerevisiae deletion strains, growth OD

Measured: normalized growth

CC(C)(C)NC[C@@H](O)COc1nsnc1N1CCOCC1
inactive: locus YAL021C, strain ccr4, stronger effect = lower value 1.02 | locus YAL026C, strain drs2, stronger effect = lower value 1.01 | locus YAL030W, strain snc1, stronger effect = lower value 1.02 | locus YBL061C, strain skt5, stronger effect = lower value 1.01 | locus YBR009C, strain hhf1, stronger effect = lower value 1.01 | locus YBR021W, strain FUR4, stronger effect = lower value 1 | locus YBR023C, strain chs3, stronger effect = lower value 1 | locus YBR171W, strain sec66, stronger effect = lower value 1.03 | locus YBR229C, strain ROT2, stronger effect = lower value 0.977 | locus YBR231C, strain swc5, stronger effect = lower value 1.02 | locus YBR279W, strain paf1, stronger effect = lower value 1.01 | locus YCL011C, strain gbp2, stronger effect = lower value 1.02 | locus YCL016C, strain dcc1, stronger effect = lower value 1.01 | locus YCL029C, strain bik1, stronger effect = lower value 0.978 | locus YCL069W, strain vba3, stronger effect = lower value 1.01 | locus YCR088W, strain abp1, stronger effect = lower value 1.02 | locus YDL005C, strain med2, stronger effect = lower value 1.02 | locus YDL035C, strain GPR1, stronger effect = lower value 1.02 | locus YDL040C, strain nat1, stronger effect = lower value 1.01 | locus YDL074C, strain BRE1, stronger effect = lower value 0.985 | locus YDL101C, strain DUN1, stronger effect = lower value 0.99 | locus YDL185W, strain tfp1, stronger effect = lower value 0.977 | locus YDL192W, strain arf1, stronger effect = lower value 0.994 | locus YDR001C, strain nth1, stronger effect = lower value 1.01 | locus YDR069C, strain doa4, stronger effect = lower value 1.01 | locus YDR101C, strain arx1, stronger effect = lower value 0.95 | locus YDR137W, strain rgp1, stronger effect = lower value 1.02 | locus YDR150W, strain NUM1, stronger effect = lower value 0.99 | locus YDR159W, strain sac3, stronger effect = lower value 1 | locus YDR162C, strain NBP2, stronger effect = lower value 1.02 | locus YDR195W, strain ref2 1.03 | locus YDR297W, strain sur2, stronger effect = lower value 1.02 | locus YDR318W, strain mcm21, stronger effect = lower value 1 | locus YDR334W, strain swr1, stronger effect = lower value 1.02 | locus YDR335W, strain msn5, stronger effect = lower value 1.02 | locus YDR388W, stronger effect = lower value 0.99 | locus YDR392W, strain spt3, stronger effect = lower value 0.973 | locus YDR502C, strain sam2, stronger effect = lower value 0.994 | locus YEL003W, strain gim4, stronger effect = lower value 1.02 | locus YEL037C, strain rad23, stronger effect = lower value 1.01 | locus YEL061C, strain CIN8 (second series), stronger effect = lower value 1.02 | locus YEL061C, strain CIN8, stronger effect = lower value 0.996 | locus YER015W, strain faa2, stronger effect = lower value 1 | locus YER016W, strain bim1, stronger effect = lower value 0.994 | locus YER110C, stronger effect = lower value 0.974 | locus YER111C, strain swi4, stronger effect = lower value 1.02 | locus YER155C, strain BEM2 (second series), stronger effect = lower value 1.01 | locus YER155C, strain BEM2, stronger effect = lower value 0.987 | locus YER167W, strain BCK2, stronger effect = lower value 0.986 | locus YFR010W, strain ubp6, stronger effect = lower value 1.02 | locus YGL078C, strain dbp3, stronger effect = lower value 1 | locus YGL086W, strain mad1, stronger effect = lower value 0.966 | locus YGL167C, strain pmr1, stronger effect = lower value 1.02 | locus YGL173C, strain kem1, stronger effect = lower value 1.02 | locus YGL227W, strain vid30, stronger effect = lower value 1.01 | locus YGL240W, strain doc1, stronger effect = lower value 1.02 | locus YGL248W, strain PDE1, stronger effect = lower value 1 | locus YGL253W, strain hxk2, stronger effect = lower value 1.02 | locus YGR078C, strain PAC10, stronger effect = lower value 1 | locus YGR135W, strain pre9, stronger effect = lower value 1 | locus YGR252W, strain gcn5, stronger effect = lower value 1.08 | locus YHR013C, strain ard1, stronger effect = lower value 1.02 | locus YHR027C, strain rpn1, stronger effect = lower value 1.01 | locus YHR030C, strain SLT2, stronger effect = lower value 0.997 and 0.975 | locus YHR079C, strain IRE1 (second series), stronger effect = lower value 0.983 | locus YHR079C, strain IRE1, stronger effect = lower value 0.973 | locus YHR094C, strain hxt1, stronger effect = lower value 0.974 | locus YHR129C, strain ARP1, stronger effect = lower value 1 | locus YHR142W, strain chs7, stronger effect = lower value 1.03 | locus YHR200W, strain rpn10, stronger effect = lower value 1 | locus YIL066C, strain RNR3, stronger effect = lower value 0.985 | locus YIL073C, strain SPO22, stronger effect = lower value 1.01 | locus YIL125W, strain kgd1, stronger effect = lower value 0.981 | locus YIR030C, strain dcg1, stronger effect = lower value 1 | locus YJL092W, strain hpr5, stronger effect = lower value 1.01 | locus YJL095W, strain BCK1 (second series), stronger effect = lower value 1.02 | locus YJL095W, strain BCK1, stronger effect = lower value 1.01 and 0.975 | locus YJL115W, strain asf1, stronger effect = lower value 1.01 | locus YJL129C, strain trk1, stronger effect = lower value 1.02 | locus YJL134W, strain LCB3, stronger effect = lower value 0.985 | locus YJL154C, strain vps35, stronger effect = lower value 1.02 | locus YJL164C, strain tpk1, stronger effect = lower value 1.01 | locus YJL166W, strain qcr8, stronger effect = lower value 1.01 | locus YJL168C, strain set2, stronger effect = lower value 0.984 | locus YJL187C, strain SWE1 (second series), stronger effect = lower value 0.99 | locus YJL187C, strain SWE1, stronger effect = lower value 1.02 | locus YJR043C, strain POL32, stronger effect = lower value 1.03 | locus YJR066W, strain TOR1, stronger effect = lower value 0.929
